Hits are enriched below; roughly 5.5% of the tested compounds scored in any of these assays.
uPA generation: cell surface uPA generation inhibition; cell surface uPA generation assay, qHTS; hit rate 0.31% among 330,000; Potency, µM (doses to about 38.3 µM), without a hit: at the highest dose activity change, negative = inhibition, hits mostly inhibitors; AID 540303; active = well fitted inhibition curve with a large enough effect; inconclusive = small, poorly fitted or top-dose-only effect; inactive = no such curve, though single readings can be large or run the other way; tested in mouse RAW 264.7 cells; note: % is set by controls: 0 for no effect and ±100 for the full control effect; nearly all actives have a fitted effect of over 55% in size
Gal4-VP16 FLuc: counter-screen for ROR gamma inhibitors: Gal4-VP16 reporter; Drosophila S2 Gal4-VP16 UAS-luciferase, luminescence, 20 h; Potency, µM (highest dose often 53.6 µM), for inactives: top-dose activity, negative = inhibition, actives largely listed as inhibitors; hit rate 3.5% among 310,000; AID 2546;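 note: Gal4-VP16 expression switched on by copper sulfate through the metallothionein promoter; % is set by controls: 0 for no effect and ±100 for the full control effect; nearly all actives have a fitted effect of over 50% in size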
a7 integrin act: integrin-mediated muscular dystrophy alleviation activation. alpha7betagal myoblasts, beta-gal FDG fluorescence, 48 h. Potency, µM (doses to about 38.3 µM), inactives show at the highest dose activation, usual class: activators. hit rate 0.064% among 350,000. AID 624291;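 note: 100% = response of the positive control SU9516; nearly all actives have a fitted effect of over 60% in size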
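Alpha7betagal+/- myoblasts (passage 13) were plated 16-24 hr, then exposed to compounds (1:260 dilution of DMSO stock) for 48 hours at 37C. After MPER lysis, β-galactosidase reporter activity was read as FDG fluorescence (ex 480/em 540) after 30 minutes.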
Mito fusion act: blocks mitochondrial division or promotes mitochondrial fusion; S. cerevisiae fusion-defective mutant growth rescue, CellTiterGlo 48 h; Potency, µM (doses to about 46.1 µM), without a hit: at the top dose growth rescue (activation), most hits filed as activators; hit rate 0.23% among 320,000; AID 485298; note: % of control where 0% means no effect; nearly all actives have a fitted effect of over 45% in size
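Compounds are tested for their ability to restore growth of mitochondrial fusion-defective yeast strains at non-permissive 37C in YPEG medium over 48 hours. Viability is quantified by luciferase luminescence.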
RORg inh: ROR gamma (mouse) transcription inhibition. P51450. Drosophila S2 Gal4-RORgamma UAS-luciferase reporter, 20 h. Potency, µM (top dose mostly 53.6 µM), for inactives: top-dose activity change, negative = inhibition, usual class: inhibitors. hit rate 5.4% among 310,000. AID 2551; note: % is set by controls: 0 for no effect and ±100 for the full control effect; nearly all actives have a fitted effect of over 60% in size
Target sequence (P51450 whole entry, looked up, the tested form may be a part): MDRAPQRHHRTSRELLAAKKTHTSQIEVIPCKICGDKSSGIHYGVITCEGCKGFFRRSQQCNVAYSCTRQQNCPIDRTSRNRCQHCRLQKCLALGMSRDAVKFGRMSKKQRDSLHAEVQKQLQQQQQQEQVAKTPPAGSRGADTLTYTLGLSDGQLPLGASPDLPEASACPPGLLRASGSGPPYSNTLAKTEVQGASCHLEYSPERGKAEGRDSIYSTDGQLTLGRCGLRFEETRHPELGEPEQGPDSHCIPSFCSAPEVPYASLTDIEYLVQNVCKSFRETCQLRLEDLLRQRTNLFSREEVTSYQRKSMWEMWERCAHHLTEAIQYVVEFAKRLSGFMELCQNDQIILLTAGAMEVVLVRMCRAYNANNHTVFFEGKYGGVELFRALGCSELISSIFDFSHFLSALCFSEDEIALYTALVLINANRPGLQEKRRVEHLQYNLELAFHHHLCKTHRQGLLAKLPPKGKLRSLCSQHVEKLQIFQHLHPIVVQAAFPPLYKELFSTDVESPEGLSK
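In this cell-based reporter format, copper sulfate (700 uM final) drives Gal4–ROR gamma fusion expression from a metallothionein promoter in Drosophila Schneider cells; compounds preincubated 1 hr, reporter read after 20 hr at ambient temperature.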
Chronic BCR inh: blocks chronic active B-cell receptor signaling. Potency, µM (top dose mostly 46.1 µM), for inactives: top-dose activity change, negative = inhibition, hits mostly inhibitors. ABC-DLBCL IkBa-CBG/CBR reporter, luminescence ratio, 4 h. hit rate 0.05% among 340,000. AID 493014; active = well fitted inhibition curve with a large enough effect in the signal ratio, with a control signal flat, not every such curve was filed as active; inconclusive = small, poorly fitted or top-dose-only effect, or effect the other way, or a change in a side signal; the % refers to the signal ratio;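 note: plate controls were basal doxycycline-induced cells for no effect and cells given 10 µM MG132 for full effect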
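Doxycycline induced both beetle luciferases in TMD8 lymphoma cells; IKK-driven degradation limits the IkappaBalpha-fused green signal, while red luminescence normalises for cell number and nonspecific effects. Compounds tested up to 46 uM, 4 hrs.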
* marks the source's active call; other numbers are inactive results; ? = inconclusive; / = no result shown; [ ] = another dose, or the depositor's remark. Unless noted, calls come from the whole dose curve; as a rule, active = well fitted curve in the direction sought with a large enough effect; inconclusive = small, poorly fitted or top-dose-only effect, or another doubt; inactive = no such curve, though single readings can be large; an effect the other way counts as inactive or inconclusive. Potency is the fitted concentration of half-maximal effect.

SMILES | uPA generation | Gal4-VP16 FLuc | a7 integrin act | Mito fusion act | RORg inh | Chronic BCR inh
O=C(c1cnccn1)N1CCC2(CC1)CN(c1ccccc1)C2 | / | 11% | / | / | -8% | /
CCOCCn1c(=O)c2c(nc3n2CCN3c2ccc(C)c(C)c2)n(C)c1=O | / | / | / | -7% | / | 0%
COc1ccccc1CNC(=O)C(=O)NCC(c1cccs1)S(=O)(=O)c1ccccc1 (stereo not given) | / | / | / | / | / | -8%
O=S1(=O)C2CC3CCC2(CN1Cc1ccccc1)O3 (stereo not given) | / | 28% | / | / | 40% | /
S=C(Nc1ccccc1)N1CCn2c1nc1ccccc12 | -3% | 5µM* | -24% | 2% | 0.56µM* | -9%
CCOc1ccc(NC(=S)Nc2cccc3cnccc23)cc1 | 2% | ? | -32% | -3% | 18µM* | -5%
O=S(=O)(Nc1nc2ccc(Cl)cc2s1)c1cccs1 | 3% | ? | -13% | 11% | 32% | ?
CCN1C/C(=C\c2cc(OC)c(OC)c(OC)c2)C2=NN(c3ccccc3)C(c3cc(OC)c(OC)c(OC)c3)C2C1 (stereo not given) | 1% | / | -4% | / | / | /
CN(C)CCCN=Cc1c(O)n(Cc2ccccc2)c(=O)c2ccccc12 | -5% | 2% | 9% | 0% | -20% | 11%
CCOC(=O)CSCc1csc(CC(=O)Nc2ccccc2C)n1 | 6% | / | 23% | / | / | /
Cc1ccc(Cn2c(C(C)Nc3nc(-c4ccc(C)cc4)cs3)nc3cc(Cl)c(Cl)cc32)cc1 (stereo not given) | -1% | -19% | 20% | -2% | 11µM* | -15%
CCCC(=O)NC(=S)Nc1ccc(N2CCN(C(=O)c3cccs3)CC2)cc1 | -8% | ? | -14% | 6% | 7.9µM* | -5%
OCc1ccnc2c(O)cccc12 | -1% | -2% | -41% | 1% | 43% | 6.3µM*
CCCc1cc(NC(=O)CCl)n(-c2ccccc2)n1 | -17% | 20µM* | -64% | 2% | ? | ?
CCCOc1ccc(Cc2c(Cl)nc(SC)nc2N(C)C)cc1 | -2% | 5µM* | -40% | 11% | ? | 9%
COc1ccc(-c2nc3c4ccccc4n(CC(=O)Nc4cc(F)ccc4F)c(=O)n3n2)cc1 | / | / | / | / | / | -23%
Cn1c(SCC(=O)c2ccccc2)nnc1-c1ccc(O)cc1 | -2% | 11µM* | -18% | 0% | 0% | ?
CSc1nc2ccc(NS(=O)(=O)c3cccc(Cl)c3Cl)cc2s1 | -1% | 3% | 1% | 35µM* | 22% | ?
Cc1ccccc1NC(=O)c1cc(S(=O)(=O)N2CCOCC2)cn1C | -16% | 1% | -16% | 2% | 4% | -3%
CCNC(=S)NN=C1CCC(C(C)(C)C)CC1 (stereo not given) | -5% | 3% | -1% | -1% | 8.9µM* | ?
CC(NC(=S)Nc1ccccc1Cl)C(c1ccccc1)N1CCOCC1 (stereo not given) | -15% | ? | -42% | 2% | 4µM* | ?
Cn1cccc1C(=O)N1CCC[C@@]2(CCN(Cc3cc(C(F)(F)F)cc(C(F)(F)F)c3)C2)C1 | / | -1% | / | / | ? | /
CC(=O)C1=C(c2ccccc2)NC(=S)NC1c1cc(Cl)c(OC(C)C)c(Cl)c1 (stereo not given) | 22% | 5µM* | -32% | 5% | 7.1µM* | ?
CCCn1c(C(C)Nc2nc(-c3ccc(Cl)c([N+](=O)[O-])c3)cs2)nc2ccccc21 (stereo not given) | 9% | ? | 15% | 7% | 13µM* | 0%
CC(=O)C1=C(O)C(=O)N(c2nccs2)C1c1ccccc1F (stereo not given) | 11% | -15% | ? | -3% | -15% | 0%
CCOC(=O)C1(Cc2ccc(OC)cc2)CCN(C(=O)c2ccc3[nH]ccc3c2)CC1 | 11µM* | -5% | ? | -21% | 0% | -24%
COc1cccc(NC(=S)NC2CC(C)(C)NC(C)(C)C2)c1 | 3% | 7% | 1% | -4% | -2% | -5%
Cc1cc(C)cc(N(C(=O)c2csnn2)C(C(=O)NC2CCCC2)c2cccnc2)c1 (stereo not given) | 3% | 1% | 16% | -1% | -3% | -3%
Cc1ccc(C(=O)N2N=C(c3ccccc3)CC2(O)C(F)(F)F)o1 (stereo not given) | -3% | -11% | 5% | -5% | -4% | ?
